Source: PubChem (Broad Institute)
SIRT5 block = SIRT5 desuccinylase inhibitors, primary screen, biochemical, fluorescence imaging, single point, set 5 | Purified SirT5, succinyl-peptide AMC, trypsin-coupled fluorescence | inhibition, % at 15 µM | hit rate 1.1% among 330,000 | AID 652115, 2013; in the data active = inhibition above about 15%
Target sequence (Q9NXA8 whole entry, looked up): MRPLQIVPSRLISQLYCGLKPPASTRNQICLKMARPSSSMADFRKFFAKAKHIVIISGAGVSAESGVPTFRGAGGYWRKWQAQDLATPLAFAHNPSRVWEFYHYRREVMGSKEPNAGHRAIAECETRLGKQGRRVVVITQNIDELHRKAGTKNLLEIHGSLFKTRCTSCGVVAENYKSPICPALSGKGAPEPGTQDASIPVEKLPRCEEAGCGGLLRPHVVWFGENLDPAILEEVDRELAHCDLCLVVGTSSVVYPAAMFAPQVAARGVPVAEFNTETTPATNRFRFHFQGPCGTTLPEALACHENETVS
INS-1E GSIS act = GLuc luminescence reporter in INS-1E cells, primary screen for activators of glucose-dependent secretion of insulin; INS-1E GLuc reporter insulin secretion, 2-3 h; activation, % at 16.6 µM; hit rate 0.61% among 370,000;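 active = lowest replicate activation of at least 40%, so every replicate reaches that level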;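 also: 0% = median of neutral control wells and 100% = median of IBMX positive control wells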
CASP6 VEID inh = human caspase-6 inhibitors, primary screen, biochemical, VEID-R110 fluorescence, single point, set 2. purified caspase-6, Z-VEID-R110 cleavage fluorescence. inhibition, % at 12.5 µM. P55212. hit rate 0.53% among 350,000;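 active = mean inhibition across replicates at least about 35%, with every replicate also reaching that limit, limit read from the data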;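 also: 0% = median of neutral control wells and 100% = no fluorescence left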
Target sequence (P55212 24-179 limits assumed): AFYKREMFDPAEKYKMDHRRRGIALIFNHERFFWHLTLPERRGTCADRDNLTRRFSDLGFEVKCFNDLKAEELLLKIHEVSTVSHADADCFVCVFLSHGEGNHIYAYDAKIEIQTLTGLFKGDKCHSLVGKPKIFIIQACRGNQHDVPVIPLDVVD
Target sequence (P55212 194-293 limits assumed): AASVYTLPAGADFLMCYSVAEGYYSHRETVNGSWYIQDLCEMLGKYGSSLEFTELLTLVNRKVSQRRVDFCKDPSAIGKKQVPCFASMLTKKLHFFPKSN
FGF22 binding-1 = binders of human FGF22 protein, primary screen, FGF22 synaptogenesis inhibitor project, biophysical, thermal shift, single point; recombinant FGF22 thermal shift, SYPRO orange fluorescence; percent of sucrose octasulfate shift, DMSO zero; activity (Tm shift, normalised), % at 9.99 µM; hit rate 1.5% among 340,000;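 active = mean Tm shift, scaled 0 neutral to 100 positive control, at about 1.3% or above, every replicate too, limit read from the data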
ERAP1 HTS inh = human ERAP1 aminopeptidase inhibitors, primary screen, biochemical, single point, plate reader; Endoplasmic reticulum aminopeptidase 1 (Homo sapiens), Q9NZ08; inhibition, % at 10.7 µM; hit rate 0.15% among 340,000; recombinant ERAP1, Leu-AMC fluorescence, 60 min;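 active = mean replicate inhibition of at least 30%, or all replicates individually reaching that 30% level; inactive = mean below 30% and not every replicate reaching it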;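 also: 0% = neutral control wells and 100% = L-leucinethiol positive control wells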
FGF22 binding-2 = binders of human FGF22 protein, dose response, FGF22 synaptogenesis inhibitor project, biophysical, thermal shift, cherry-pick retest; hit rate 2% among 1,000; recombinant FGF22 thermal shift, SYPRO orange fluorescence; shares compounds with FGF22 binding-1; thermal shift activity, °C (ΔTm) at 38 µM;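 active = fitted rise in melting shift crosses a set limit at or below the top valid dose tested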
SYPRO no-protein = compound-only thermal shift signal without protein, dose response, artefact control for FGF22 binder project, biochemical, cherry-picked samples, RT-PCR instrument; shares compounds with FGF22 binding-1; compound-only SYPRO orange thermal shift counter-screen, no protein; AC50, µM (top dose mostly 38 µM); hit rate 2% among 1,000; AID 743019, 2013;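 active = rising signal whose fitted curve reaches the 0.54 level within the top valid dose, showing a melting point, actives reach about 13 µM in these data; inactive = the rest, including activity in the opposite direction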; also: value is where the raw curve crosses a fixed level and not half-maximal
The depositor's hits bear a star; [ ] = another dose, or the depositor's remark. This is a sample that favours compounds with a hit; in the whole collection about 3.3% have one here.

Results for O=C(C[C@H]1CC[C@@H](NC(=O)Nc2cc(F)ccc2F)[C@@H](CO)O1)Nc1ccc(-c2ccccc2)cc1 ?
SIRT5 block: 1; INS-1E GSIS act: -33; CASP6 VEID inh: 3; FGF22 binding-1: 1.3*; ERAP1 HTS inh: 3; FGF22 binding-2: 0.11[42 µM]; SYPRO no-protein: inactive

Results for O=C(N[C@H]1C=C[C@H](CC(=O)N2CCCCC2)O[C@H]1CO)c1cccc(F)c1 ?
SIRT5 block: 0; INS-1E GSIS act: 0; CASP6 VEID inh: 0; FGF22 binding-1: 1.5*; ERAP1 HTS inh: 0; SYPRO no-protein: inactive

What do the screens show for `CCCNC(=O)C[C@@H]1CC[C@@H]2[C@H](COC[C@H](O)CN2C(=O)c2cccnc2)O1`?
SIRT5 block: 0; INS-1E GSIS act: 6; CASP6 VEID inh: -1; FGF22 binding-1: 0; ERAP1 HTS inh: 0

How did CC(C)NC(=O)N1C[C@@H]2[C@H](c3ccccc31)[C@@H](CO)N2C(=O)Nc1ccccc1 do in these assays?
INS-1E GSIS act: -1

Results for CC(C)c1ccc(NC(=O)Nc2nnc([C@H]3C[C@H](O)[C@@H](CO)O3)s2)cc1 ?
SIRT5 block: -1; INS-1E GSIS act: -8; CASP6 VEID inh: 2; FGF22 binding-1: 26*; ERAP1 HTS inh: -1; FGF22 binding-2: 0.057; SYPRO no-protein: inactive

How did Cc1noc(C)c1S(=O)(=O)N(C)C[C@H]1OCCCC[C@@H](C)Oc2ccc(NS(=O)(=O)c3ccccc3)cc2C(=O)N([C@@H](C)CO)C[C@H]1C do in these assays?
SIRT5 block: 4; INS-1E GSIS act: -2; CASP6 VEID inh: 0; FGF22 binding-1: 0; ERAP1 HTS inh: -2

Results for C[C@@H]1CCCCO[C@H](CN(C)S(C)(=O)=O)[C@@H](C)CN([C@H](C)CO)C(=O)c2cc(NC(=O)CCC(F)(F)F)ccc2O1 ?
SIRT5 block: 2; INS-1E GSIS act: 1; CASP6 VEID inh: -3; FGF22 binding-1: 1; ERAP1 HTS inh: -2

How did O=C(Nc1ccc2c(c1)[C@@H]1C[C@@H](CC(=O)N3CCOCC3)O[C@@H](CO)[C@@H]1O2)C1CCOCC1 do in these assays?
SIRT5 block: 1; INS-1E GSIS act: 2; CASP6 VEID inh: -3; FGF22 binding-1: 0; ERAP1 HTS inh: 2

Results for CCCN(C)C[C@H]1OCCCC[C@@H](C)Oc2ccc(NC(=O)NC(C)C)cc2C(=O)N([C@@H](C)CO)C[C@H]1C ?
SIRT5 block: 2; INS-1E GSIS act: 27; CASP6 VEID inh: 0; FGF22 binding-1: 0; ERAP1 HTS inh: 1

How did OC[C@@H]1[C@H](c2ccc(Br)cc2)[C@@H]2CN(Cc3cncnc3)CCCCN12 do in these assays?
SIRT5 block: 3; INS-1E GSIS act: 9; CASP6 VEID inh: -2; FGF22 binding-1: 2.4*; ERAP1 HTS inh: -1; FGF22 binding-2: 0.059[42 µM]; SYPRO no-protein: inactive

Results for COc1ccccc1-c1ccc2c(c1)O[C@H](CN(C)C(C)=O)[C@@H](C)CN([C@@H](C)CO)S2(=O)=O ?
SIRT5 block: -4; INS-1E GSIS act: -2; CASP6 VEID inh: -6; FGF22 binding-1: 0; ERAP1 HTS inh: 2

How did COc1cccc(S(=O)(=O)N2C[C@@H](O)COC[C@@H]3O[C@@H](CC(=O)Nc4ccccc4)CC[C@H]32)c1 do in these assays?
SIRT5 block: -1; INS-1E GSIS act: 1; CASP6 VEID inh: 6; FGF22 binding-1: 1.3*; ERAP1 HTS inh: -2; FGF22 binding-2: -0.24[42 µM]; SYPRO no-protein: inactive

Results for CCc1nnc(NS(=O)(=O)c2ccc(NC(=O)c3ccc(Br)cc3)cc2)s1 ?
SIRT5 block: 1; INS-1E GSIS act: -6; CASP6 VEID inh: 0; FGF22 binding-1: 1.6*; ERAP1 HTS inh: 0; FGF22 binding-2: 0.019; SYPRO no-protein: inactive

Results for CC(C)(C)[S@](=O)N1Cc2cc(C(=O)N[C@@H]3CCN(Cc4ccccc4)C3)nc(-c3cccc(-c4cccnc4)c3)c2[C@@H]1CCO ?
SIRT5 block: 0; INS-1E GSIS act: -34; CASP6 VEID inh: 3; FGF22 binding-1: 2.1*; ERAP1 HTS inh: -2; FGF22 binding-2: -0.1[42 µM]; SYPRO no-protein: inactive

How did C[C@H](CCC(=O)O)[C@H]1CC[C@H]2[C@@H]3CC[C@@H]4C[C@H](O)CC[C@]4(C)[C@H]3C[C@H](O)[C@]12C do in these assays?
SIRT5 block: 1; CASP6 VEID inh: 6; FGF22 binding-1: -1; ERAP1 HTS inh: 12

What do the screens show for `COc1cccc(NC(=O)CN2C(=O)NC(CCc3ccccc3)C2=O)c1` (stereo unspecified)?
SIRT5 block: 2; CASP6 VEID inh: 0; FGF22 binding-1: 0; ERAP1 HTS inh: -3

Results for COc1cc([N+](=O)[O-])ccc1NC(=O)Nc1ccc2c(c1)OCCO2 ?
SIRT5 block: 5; INS-1E GSIS act: -6; CASP6 VEID inh: 0; FGF22 binding-1: 1.7*; ERAP1 HTS inh: -1; FGF22 binding-2: 0.073; SYPRO no-protein: inactive

Results for CN1CCN(C(=O)[C@@H]2[C@@H](CO)[C@@H]3Cn4c(ccc(C5=CCCCC5)c4=O)[C@H]2N3S(C)(=O)=O)CC1 ?
SIRT5 block: -30; INS-1E GSIS act: -1; CASP6 VEID inh: -2; FGF22 binding-1: 0; ERAP1 HTS inh: 1

What do the screens show for `C/C(=N\NC(=O)c1cccc(S(=O)(=O)N2CCOCC2)c1)c1ccc(OC(F)F)cc1`?
SIRT5 block: -2; INS-1E GSIS act: -15; CASP6 VEID inh: 4; FGF22 binding-1: 1.6*; ERAP1 HTS inh: -5; FGF22 binding-2: 0.04; SYPRO no-protein: inactive

Results for O=C1c2ccccc2C(=O)N1CCN1CCOCC1 ?
INS-1E GSIS act: 20; CASP6 VEID inh: -2; FGF22 binding-1: 0
